A number with no mark means an inactive call. Results filed as inconclusive are left out. The source made the active and inactive calls. Calls follow the shape of the dose curve; as a rule, active = well fitted curve in the direction sought with a large enough effect; inconclusive = small, poorly fitted or top-dose-only effect, or another doubt; inactive = no such curve, though single readings can be large; an effect the other way counts as inactive or inconclusive.

The values below come from PubChem BioAssay (NCATS).

Assay [1] addresses Glutathione peroxidase 1 (Homo sapiens) (UniProt P07203). The experiment in a line: Primary qHTS Assay for Inhibitors of Recombinant Selenoprotein Glutathione Peroxidase 1 (GPX1) (AID 1845191). Also: nearly all actives have a fitted effect of over 65% in size. In short, it runs like this: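 NADPH consumption tracked by fluorescence at 340/450 nm between t=0 and t=15 min, room temperature. Final mix: 10 nM GPX1, 100 nM glutathione reductase, 1 mM GSH, 0.5 mM NADPH, 0.5 mM cumene hydroperoxide, 0.01% BSA; 30 min compound–enzyme preincubation.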

For assay [2], the target named is Phospholipid hydroperoxide glutathione peroxidase GPX4 (Homo sapiens) (UniProt P36969). Briefly: Primary qHTS Assay for Inhibitors of Recombinant Selenoprotein Glutathione Peroxidase 4 (GPX4) (AID 1845192). Also: nearly all actives have a fitted effect of over 65% in size. Also: potency is read from the fitted curve at half-maximal effect. In short, it runs like this: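 NADPH consumption followed by fluorescence at 340/450 nm, t=0 and after 15 min at room temperature. Reaction started with cumene hydroperoxide (0.5 mM final) after 30 min compound–GPX4 preincubation; final 200 nM GPX4, 100 nM GR, 1 mM GSH, 0.5 mM NADPH.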
(qHTS replaces the single test concentration by a dilution series.)

Assay [3] can be described thus: Primary fluorescence-based thiol-reactive (MSTI) qHTS assay for identification of artifact compounds. (AID 1845221). Also: nearly all actives have a fitted effect of over 65% in size. Also: potency is read from the fitted curve at half-maximal effect. In short, it runs like this: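 First, 4 uM MSTI in 2% DMSO/PBS pH 7.4 was dispensed; next, compounds were added; then plates sat 1 h at room temperature without light. Finally, emission at 598 nm was recorded.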
Assay [4] deals with Nanoluciferase (engineered Oplophorus gracilirostris luciferase). The experiment in a line: Primary Nanoluciferase (NLuc) qHTS assay for identification of artifact compounds. (AID 1845222).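 Also: NLuc secreted into diluted conditioned medium of S16 cells; series mostly up to about 54 µM.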 In short, it runs like this:
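NLuc from S16 cell medium (1:55) plus test compounds, 15 min, room temperature. Luminescence after Nano-Glo (1:100) addition, 5 min.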

For assay [5], the target named is Luciferin 4-monooxygenase (Photinus pyralis) (UniProt P08659). The experiment in a line: Primary firefly luciferase (FLuc) qHTS assay for identification of artifact compounds. (AID 1845220). Also: nearly all actives have a fitted effect of over 60% in size. A digest of the protocol: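 FLuc 10 nM; luciferin 10 uM; ATP 10 uM; Tris-acetate pH 7.6, Mg-acetate 10 mM; 15 min RT preincubation; 5 min reaction; luminescence.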

Sequence of Glutathione peroxidase 1 (Homo sapiens) (P07203 whole entry, looked up): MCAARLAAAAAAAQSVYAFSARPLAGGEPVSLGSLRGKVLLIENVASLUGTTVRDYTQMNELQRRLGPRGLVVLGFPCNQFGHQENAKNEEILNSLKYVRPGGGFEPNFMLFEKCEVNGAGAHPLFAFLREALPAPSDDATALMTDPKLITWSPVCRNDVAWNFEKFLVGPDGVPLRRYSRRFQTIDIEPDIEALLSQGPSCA
Sequence of Phospholipid hydroperoxide glutathione peroxidase GPX4 (Homo sapiens) (P36969 whole entry, looked up): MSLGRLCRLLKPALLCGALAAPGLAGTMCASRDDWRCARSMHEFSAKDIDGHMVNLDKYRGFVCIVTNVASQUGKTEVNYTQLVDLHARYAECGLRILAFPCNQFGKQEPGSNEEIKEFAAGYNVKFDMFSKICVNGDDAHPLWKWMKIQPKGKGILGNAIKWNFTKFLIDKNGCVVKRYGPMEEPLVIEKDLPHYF

As to `Oc1cccc(C2NC(=S)Nc3cccc(F)c32)c1` (stereo not given), the Potency entry in assay [1], in assay [2], in assay [3] and in assay [4] was “inactive” each time.

As for `Cc1[nH]c2ccccc2c1CCNC(=O)c1cccs1`, the Potency result in assay [1], in assay [2] and in assay [4] was “inactive” in each case. In addition, the Potency in assay [3] was 8.44 µM (active).

Take `CCOC(=O)c1cnc2ccc(-c3cncc(NS(=O)(=O)c4ccccc4)c3)cn12`: the Potency result in assay [1], in assay [2], in assay [3] and in assay [4] was “inactive” each time.

In the case of `C=C1C(=O)O[C@@H]2C[C@H](C)[C@@H]3CC(=O)C(C)=C3C[C@H]12`, the Potency entry in assay [1], in assay [2], in assay [3] and in assay [4] was “inactive” in each case.

Consider `Nc1cccc(CNC(=O)c2ccc(Oc3ccc(OCc4cccc(F)c4)cc3)nc2)c1`, for which the Potency result in assay [1], in assay [2], in assay [3] and in assay [4] was “inactive” in each case.

With `CCc1cnc(N2CCC(c3nc(COc4ccc(-n5cnnn5)cc4)cs3)CC2)nc1`, the Potency entry in assay [1], in assay [2], in assay [3] and in assay [4] was “inactive” each time.

As for `COc1ccc(-c2cc3onc(-c4ccncc4)c3c(=O)n2C)cc1`, the Potency result in assay [1], in assay [2], in assay [3] and in assay [4] was “inactive” each time.

As for `COc1ccccc1C(=O)Nc1cccc(NC(=O)c2cccc(C)c2)c1`, the Potency entry in assay [1], in assay [2], in assay [3] and in assay [4] was “inactive” in each case.

As to `COc1c(C(C)C)c(O)c(O)c2c1C(OC)[C@H]1OC(=O)[C@@]23CCCC(C)(C)[C@H]13` (stereo not given in full), the Potency result in assay [1], in assay [2] and in assay [4] was “inactive” each time. Moreover, the Potency in assay [3] was 2.93 µM (active).

Turning to `CCCN1CCC=C(c2cc(-c3ccc(C)cc3)no2)C1`, the Potency result in assay [1], in assay [2], in assay [3] and in assay [4] was “inactive” in each case.

For the compound `CN1CC2CN(c3ccc4oc5ccccc5c(=O)c4c3)CC2C1` (stereo not given), the Potency result in assay [1], in assay [2] and in assay [4] was “inactive” each time.

In the case of `O=C(Nc1ccc(Cl)cc1)Nc1cccc(-c2cccc(N3CCCC3)n2)c1`, the Potency entry in assay [1], in assay [2], in assay [3] and in assay [4] was “inactive” throughout.

`O=S(=O)(NCc1ccccn1)c1ccc(Br)c2ccccc12`: the Potency result in assay [1], in assay [2], in assay [3] and in assay [4] was “inactive” in each case.

With `O=C(Cc1c(F)cccc1F)Nc1cc(OCc2ccc(Cl)cc2)ccn1`, the Potency result in assay [1], in assay [2], in assay [3] and in assay [4] was “inactive” each time.

Regarding `COc1cc2nc(N3CCN(C(=O)c4ccco4)C4CCCCC43)nc(N)c2cc1OC` (stereo not given), the Potency result in assay [1] and in assay [4] was “inactive” each time. Also, the Potency in assay [2] is 22.7 µM (active).

For `NCC1CCN(c2nccc(-c3ccc4ccccc4c3)n2)CC1`, the Potency result in assay [1], in assay [2], in assay [3] and in assay [4] was “inactive” in each case.

Turning to `Cc1cc(C)c(-n2cc(C)c3c(Cl)nc(C)nc32)c(C)c1`, the Potency entry in assay [1], in assay [2], in assay [3] and in assay [4] was “inactive” each time.

On to `CC1(C)CCC(C)(C)c2cc(C#Cc3ccc(C(=O)O)cc3)ccc21`, for which the Potency result in assay [1], in assay [2], in assay [3] and in assay [4] was “inactive” each time.

For the compound `COC(C)(C)CCn1nc(Nc2c(C)cccc2C)c2cnc(Nc3ccc(OCCN4CCCC4)c(F)c3)nc21`, the Potency entry in assay [1], in assay [2] and in assay [4] was “inactive” in each case.

For the compound `CC#C[C@@H](CC(=O)O)c1ccc(OCc2cccc(-c3ccc(C(F)(F)F)cc3)c2)cc1`, the Potency result in assay [1], in assay [3] and in assay [4] was “inactive” each time. Besides, the Potency in assay [2] was 5.7 µM (active).

Take `c1ccc(-c2cnn3cc(-c4ccc(OCCN5CCOCC5)cc4)cnc23)cc1`: the Potency entry in assay [1], in assay [2], in assay [3] and in assay [4] was “inactive” in each case.

In the case of `CC(C)Nc1nc(Nc2ccccc2)nc(-c2ccccc2)n1`, the Potency entry in assay [1], in assay [2], in assay [3] and in assay [4] was “inactive” each time.

On to `Cc1cc(C(C)Nc2ccccc2C(=O)O)c2nc(N3CCOCC3)cc(=O)n2c1` (stereo not given), for which the Potency entry in assay [1], in assay [2] and in assay [4] was “inactive” throughout.

For the compound `CCc1ccc(-c2nc(CSCC(=O)NCCc3ccccc3)c(C)o2)cc1`, the Potency entry in assay [1], in assay [2], in assay [3] and in assay [4] was “inactive” in each case.

`C[C@@H](NC(=O)C(=O)c1c[nH]c2ccc([N+](=O)[O-])cc12)c1ccccc1`: the Potency result in assay [1], in assay [2] and in assay [4] was “inactive” in each case.

As for `CN[C@@H]1[C@H](O[C@H]2[C@H](O[C@@H]3[C@@H](O)[C@H](O)[C@@H](N=C(N)N)[C@H](O)[C@H]3N=C(N)N)O[C@@H](C)[C@]2(O)CO)O[C@@H](CO)[C@H](O)[C@H]1O`, the Potency result in assay [1], in assay [5], in assay [3] and in assay [4] was “inactive” throughout.

Turning to `O=C(NCC(=O)N1CCCC1)Nc1ccc2cnccc2c1`, the Potency result in assay [1], in assay [5] and in assay [3] was “inactive” throughout.

For the compound `Fc1ccc(-n2cc(CCCCN3CCC4(CC3)OCc3ccccc34)c3ccccc32)cc1`, the Potency entry in assay [1], in assay [5], in assay [3] and in assay [4] was “inactive” throughout.

For `N#Cc1ccc(COC[C@H]2O[C@@H](n3c(NCc4ccc(Cl)c(Cl)c4)nc4c(N)ncnc43)[C@H](O)[C@@H]2O)cc1`, the Potency entry in assay [1], in assay [5], in assay [3] and in assay [4] was “inactive” in each case.

Turning to `Cc1cc(CS(=O)(=O)c2ccccc2)cc(OCc2ccc(CN3CCCC3CO)cc2)c1` (stereo not given), the Potency result in assay [1], in assay [5] and in assay [3] was “inactive” each time.

On to `C/C(=C\CO[C@@H]1O[C@H](CO[C@H]2OC[C@](O)(CO)[C@H]2O)[C@@H](O)[C@H](O)[C@H]1O)C(C)(C)O`, for which the Potency entry in assay [1], in assay [5], in assay [3] and in assay [4] was “inactive” each time.

As for `COC(=O)c1ccc2c(c1)nc(NC(=O)c1ccccc1)n2CCCc1ccccc1`, the Potency entry in assay [1], in assay [2] and in assay [4] was “inactive” in each case.
